# Test results published in the supplement of paper PMC8728848.
# Shown is part of a subset that was picked to be rich in the strongest signals.
# B1: AAA (Anguilla anguilla), Q7SIC1 (protein)
# chain: VIPEGYTQENVAVRGKATQSAQLRGEHAANSEASNAIDGNRDSNFYHGSCTHSSGQANPWWRVDLLQVYTITSVTITNRGDCCGERISGAEINIGQHLASNGVNNPECSVIGSMATGETKTFHCPAPMIGRYVVTYLPTSESLHLCEVEVNVDKPAAA
# Experiments:
# Test in all cases: glycan array binding signal (z-score within array); higher = stronger binding
# Conditions in all cases: glycan notation: IUPAC condensed, linker removed
# [1] = target: Fuc(a1-2)Gal(b1-3)GalNAc(a1-3)[Fuc(a1-2)]Gal(b1-4)Glc
# Procedure, shortened: (§1)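 The binding signal is a Z-score computed within each array. Data were drawn from 3228 arrays in the Consortium for Functional Glycomics database, restricted to those with a known protein sequence. Scores were averaged over arrays of the same protein sequence at different concentrations or buffers, and over linkers, and negative values can be taken as non-binding.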
# [2] = target: Fuc(a1-2)Gal(b1-3)GalNAc(b1-4)[Neu5Ac(a2-3)]Gal(b1-4)Glc
# Procedure, shortened: as §1
# [3] = target: Fuc(a1-2)Gal(b1-3)GlcNAc(b1-3)Gal(b1-4)Glc
# Procedure, shortened: as §1
# [4] = target: Fuc(a1-2)Gal(b1-4)GlcNAc(b1-3)[Fuc(a1-2)Gal(b1-4)GlcNAc(b1-6)]GalNAc
# Procedure, shortened: as §1
# [5] = target: Fuc(a1-2)Gal(b1-4)GlcNAc(b1-6)GalNAc
# Procedure, shortened: as §1
# [6] = target: Fuc(a1-2)Gal(b1-4)[Fuc(a1-3)]GalNAc(b1-3)Gal(b1-4)[Fuc(a1-3)]GlcNAc
# Procedure, shortened: as §1
# [7] = target: Fuc(a1-2)GlcNAc
# Procedure, shortened: as §1
# [8] = target: Fuc(a1-2)[Gal(a1-3)]Gal(b1-3)GlcNAc
# Procedure, shortened: as §1
# [9] = target: Fuc(a1-2)[Gal(a1-3)]Gal(b1-4)Glc
# Procedure, shortened: as §1
# [10] = target: Gal(a1-3)Gal(b1-4)GlcNAc
# Procedure, shortened: as §1
# [11] = target: Gal(a1-6)Glc
# Procedure, shortened: as §1
# [12] = target: Gal(b1-3)GalNAc(a1-3)[Fuc(a1-2)]Gal(b1-4)Glc
# Procedure, shortened: as §1
# [13] = target: Gal(b1-3)GalNAc(b1-3)Gal(b1-4)Glc
# Procedure, shortened: as §1
# [14] = target: Gal(b1-3)[Fuc(a1-4)]GlcNAc(b1-3)Gal(b1-3)[Fuc(a1-4)]GlcNAc
# Procedure, shortened: as §1
# [15] = target: Gal(b1-3)[Fuc(a1-4)]GlcNAc(b1-6)GalNAc
# Procedure, shortened: as §1
# [16] = target: Gal(b1-4)GlcNAc(b1-2)Man(a1-3)[GlcNAc(b1-4)][Gal(b1-4)GlcNAc(b1-2)Man(a1-6)]Man(b1-4)GlcNAc(b1-4)GlcNAc
# Procedure, shortened: as §1
# [17] = target: Gal(b1-4)GlcNAc(b1-2)Man(a1-6)Man(b1-4)GlcNAc(b1-4)GlcNAc
# Procedure, shortened: as §1
# [18] = target: Gal(b1-4)GlcNAc(b1-3)Gal(b1-4)GlcNAc(b1-3)Gal(b1-4)GlcNAc(b1-3)Gal(b1-4)GlcNAc(b1-3)Gal(b1-4)GlcNAc(b1-2)Man(a1-3)[Gal(b1-4)GlcNAc(b1-3)Gal(b1-4)GlcNAc(b1-3)Gal(b1-4)GlcNAc(b1-3)Gal(b1-4)GlcNAc(b1-3)Gal(b1-4)GlcNAc(b1-2)Man(a1-6)]Man(b1-4)GlcNAc(b1-4)[Fuc(a1-6)]GlcNAc
# Procedure, shortened: as §1
# [19] = target: Gal(b1-4)GlcNAc(b1-3)Gal(b1-4)GlcNAc(b1-3)[Gal(b1-4)GlcNAc(b1-3)Gal(b1-4)GlcNAc(b1-6)]GalNAc
# Procedure, shortened: as §1
# [20] = target: Gal3S(b1-4)Glc
# Procedure, shortened: as §1
# [21] = target: Gal3S(b1-4)[Fuc(a1-3)]GlcNAc
# Procedure, shortened: as §1
# [22] = target: Gal3S(b1-4)[Fuc(a1-3)]GlcNAc6S
# Procedure, shortened: as §1
# [23] = target: Gal3S6S(b1-4)GlcNAc6S
# Procedure, shortened: as §1
# [24] = target: Gal6S(b1-4)GlcNAc6S
# Procedure, shortened: as §1
# [25] = target: GalNAc(b1-3)GalNAc
# Procedure, shortened: as §1
# [26] = target: GalNAc(b1-4)Gal(b1-4)Glc
# Procedure, shortened: as §1
# [27] = target: GalNAc(b1-4)GlcNAc
# Procedure, shortened: as §1
# [28] = target: GalNAc(b1-4)GlcNAc(b1-3)GalNAc(b1-4)GlcNAc
# Procedure, shortened: as §1
# [29] = target: GlcA3S(b1-3)Gal(b1-4)GlcNAc(b1-3)Gal(b1-4)Glc
# Procedure, shortened: as §1
# [30] = target: GlcNAc(a1-4)Gal(b1-4)GlcNAc
# Procedure, shortened: as §1
# [31] = target: GlcNAc(a1-4)Gal(b1-4)GlcNAc(b1-3)Gal(b1-4)GlcNAc
# Procedure, shortened: as §1
# [32] = target: GlcNAc(a1-4)Gal(b1-4)GlcNAc(b1-3)Gal(b1-4)GlcNAc(b1-3)Gal(b1-4)GlcNAc
# Procedure, shortened: as §1
# [33] = target: GlcNAc(b1-2)Man(a1-3)[GlcNAc(b1-2)Man(a1-6)]Man(b1-4)GlcNAc(b1-4)GlcNAc
# Procedure, shortened: as §1
# [34] = target: GlcNAc(b1-3)Gal(b1-4)GlcNAc(b1-3)Gal(b1-4)GlcNAc(b1-2)[GlcNAc(b1-3)Gal(b1-4)GlcNAc(b1-3)Gal(b1-4)GlcNAc(b1-6)]Man(a1-6)[GlcNAc(b1-3)Gal(b1-4)GlcNAc(b1-3)Gal(b1-4)GlcNAc(b1-2)Man(a1-3)]Man(b1-4)GlcNAc(b1-4)[Fuc(a1-6)]GlcNAc
# Procedure, shortened: as §1
# [35] = target: GlcNAc(b1-3)Gal(b1-4)GlcNAc(b1-6)[Gal(b1-3)]GalNAc
# Procedure, shortened: as §1
# [36] = target: GlcNAc(b1-4)GlcNAc
# Procedure, shortened: as §1
# [37] = target: GlcNAc(b1-4)GlcNAc(b1-4)GlcNAc
# Procedure, shortened: as §1
# [38] = target: GlcNAc(b1-4)GlcNAc(b1-4)GlcNAc(b1-4)GlcNAc(b1-4)GlcNAc
# Procedure, shortened: as §1
# [39] = target: GlcNAc(b1-4)GlcNAc(b1-4)GlcNAc(b1-4)GlcNAc(b1-4)GlcNAc(b1-4)GlcNAc
# Procedure, shortened: as §1
# [40] = target: Man(a1-2)Man(a1-3)[Man(a1-3)[Man(a1-6)]Man(a1-6)]Man(b1-4)GlcNAc(b1-4)GlcNAc
# Procedure, shortened: as §1
# [41] = target: Neu5Ac(a2-3)Gal(b1-3)GlcNAc(b1-2)Man
# Procedure, shortened: as §1
# [42] = target: Neu5Ac(a2-3)Gal(b1-3)GlcNAc6S
# Procedure, shortened: as §1
# [43] = target: Neu5Ac(a2-3)Gal(b1-4)GlcNAc
# Procedure, shortened: as §1
# [44] = target: Neu5Ac(a2-3)Gal(b1-4)[Fuc(a1-3)]GlcNAc
# Procedure, shortened: as §1
# [45] = target: Neu5Ac(a2-3)Gal6S(b1-4)GlcNAc
# Procedure, shortened: as §1
# [46] = target: Neu5Ac(a2-6)Gal(b1-4)GlcNAc(b1-2)Man(a1-6)[Gal(b1-4)GlcNAc(b1-2)Man(a1-3)]Man(b1-4)GlcNAc(b1-4)GlcNAc
# Procedure, shortened: as §1
# [47] = target: Neu5Ac(a2-6)Gal(b1-4)GlcNAc(b1-3)Gal(b1-4)GlcNAc
# Procedure, shortened: as §1
# [48] = target: Neu5Ac(a2-6)GlcNAc(b1-4)GlcNAc(b1-4)GlcNAc
# Procedure, shortened: as §1
# [49] = target: Neu5Ac9Ac(a2-3)Gal(b1-4)GlcNAc
# Procedure, shortened: as §1
binder,measurement,setting,value
B1,glycan array binding signal (z-score),[1],-0.257
same,glycan array binding signal (z-score),[2],-0.193
same,glycan array binding signal (z-score),[3],-0.189
same,glycan array binding signal (z-score),[4],-0.001
same,glycan array binding signal (z-score),[5],0.002
same,glycan array binding signal (z-score),[6],-0.583
same,glycan array binding signal (z-score),[7],8.41
same,glycan array binding signal (z-score),[8],0.046
same,glycan array binding signal (z-score),[9],-0.037
same,glycan array binding signal (z-score),[10],-0.169
same,glycan array binding signal (z-score),[11],-0.097
same,glycan array binding signal (z-score),[12],-0.279
same,glycan array binding signal (z-score),[13],0.237
same,glycan array binding signal (z-score),[14],0.164
same,glycan array binding signal (z-score),[15],-0.081
same,glycan array binding signal (z-score),[16],-0.238
same,glycan array binding signal (z-score),[17],-0.168
same,glycan array binding signal (z-score),[18],-0.123
same,glycan array binding signal (z-score),[19],1.43
same,glycan array binding signal (z-score),[20],-0.117
same,glycan array binding signal (z-score),[21],-0.194
same,glycan array binding signal (z-score),[22],-0.154
same,glycan array binding signal (z-score),[23],-0.044
same,glycan array binding signal (z-score),[24],-0.292
same,glycan array binding signal (z-score),[25],-0.16
same,glycan array binding signal (z-score),[26],-0.076
same,glycan array binding signal (z-score),[27],1.89
same,glycan array binding signal (z-score),[28],3.34
same,glycan array binding signal (z-score),[29],-0.136
same,glycan array binding signal (z-score),[30],2.3
same,glycan array binding signal (z-score),[31],1.96
same,glycan array binding signal (z-score),[32],2.29
same,glycan array binding signal (z-score),[33],-0.274
same,glycan array binding signal (z-score),[34],0.944
same,glycan array binding signal (z-score),[35],-0.298
same,glycan array binding signal (z-score),[36],2.2
same,glycan array binding signal (z-score),[37],5.55
same,glycan array binding signal (z-score),[38],7.88
same,glycan array binding signal (z-score),[39],6.77
same,glycan array binding signal (z-score),[40],-0.106
same,glycan array binding signal (z-score),[41],-0.023
same,glycan array binding signal (z-score),[42],0.003
same,glycan array binding signal (z-score),[43],-0.086
same,glycan array binding signal (z-score),[44],-0.098
same,glycan array binding signal (z-score),[45],-0.179
same,glycan array binding signal (z-score),[46],-0.183
same,glycan array binding signal (z-score),[47],-0.202
same,glycan array binding signal (z-score),[48],2.46
same,glycan array binding signal (z-score),[49],-0.102
